# The list is not random: actives were taken first. Their share in the collection is about 0.54%.
# VHR inh abs: blocks human VHR1 dual specificity phosphatase; P51452; recombinant VHR phosphatase, pNPP absorbance; inhibition, % at 13.3 µM; 290,000 tested, 0.52% active; in the data active = inhibition above about 50%
# Target sequence (P51452 whole entry, looked up): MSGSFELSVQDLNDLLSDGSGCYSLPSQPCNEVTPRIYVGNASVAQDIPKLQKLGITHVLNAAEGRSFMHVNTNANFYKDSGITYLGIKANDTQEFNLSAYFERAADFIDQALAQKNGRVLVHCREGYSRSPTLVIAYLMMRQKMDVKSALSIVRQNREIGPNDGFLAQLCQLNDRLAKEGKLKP
# Mtb RmlCD inh: inhibitors of Mycobacterium tuberculosis RmlC and RmlD coupled enzymes; inhibition, % at 3.6 µM; 160,000 tested, 0.03% active; P9WH09+P9WH11; RmlC+RmlD coupled enzyme assay, percent inhibition; primary screen in compound mixtures; AID 1533; in the data active = inhibition mostly above about 34%, no sharp cut-off
# Starred values were filed as active, the others as inactive; x = not tested or not shown.
SMILES,VHR inh abs,Mtb RmlCD inh
O=C(Nc1cccc(F)c1)c1c(O)c2ccccc2[nH]c1=O,50*,x
CC(=O)Nc1c2c(nn1-c1ccccc1C)CS(=O)(=O)C2,57*,x
COc1ccccc1CNC(=O)COc1cc2c(c3oc(=O)cc(C)c13)CCC(C)(C)O2,25,x
CC(C)CCn1nnnc1C(c1ccc(F)cc1)N1CCC(C(N)=O)CC1 (stereo not drawn),17,x
O=C1c2ccccc2C(=O)N1CCSc1nncs1,12,-8
O=C(CN1C(=O)CSc2ccc(S(=O)(=O)N3CCCCC3)cc21)NCc1ccccc1,-3,x
CCOc1ccc(CNC(=O)c2ccc3c(c2)N(CC)CCS3)cc1,13,x
Cc1ncoc1C(=O)N1CCc2c([nH]c3ccccc23)C1C1CCCCC1 (stereo not drawn),40,x
COc1ccc(N2CCN(C(=O)c3ccc(Oc4ccc(C(F)(F)F)cn4)cc3)CC2)cc1,27,-11
CCCCc1ccc(NC(=O)C(=O)NCCN2CCN(C(=O)c3ccc([N+](=O)[O-])cc3)CC2)cc1,12,x
C#CCOc1ccc(/C=C2/C(=O)ON=C2C)cc1Br,-8,x
O=C1c2ccccc2C(=O)N1CCSc1ccccc1,55*,x
C/C(CC(=O)Nc1ccc(Cl)cn1)=N\NC(=O)Cc1cccs1,2,10
CCOc1ccc(C(=O)Nc2cccc3nsnc23)cc1[N+](=O)[O-],56*,34
O=C(Nc1ccc(N2CCOCC2)c(Cl)c1)c1cccc(-n2cnnc2)c1,23,x
COc1cc(/C=N/NC(=O)c2nc(C)cc(C)n2)ccc1O,-28,x
O=C(Nc1c(C(=O)C2CC2)oc2ccccc12)c1ccc(Cl)cc1,51*,11
CCOc1ccc(CCNC(=O)c2cc([N+](=O)[O-])ccc2N2CCOCC2)cc1OCC,50*,x
O=C(c1cccs1)N(Cc1cccc(F)c1)C1CCS(=O)(=O)C1 (stereo not drawn),2,x
COc1ccc(CN2CCSc3sccc3C2=O)cc1,14,x
COc1ccc(N(CC(=O)Nc2cccc(F)c2)S(=O)(=O)c2c(C)[nH]c(=O)[nH]c2=O)cc1,56*,x
CCOC(=O)CSc1nnc2n(Cc3ccccc3)c(=O)c3c4c(sc3n12)CCC4,52*,4
CCn1c(SCC(=O)N2c3ccccc3CCc3ccccc32)nnc1-c1ccc(OC)cc1,55*,78
CCC(=O)Nc1ccc(N2CCCCC2)c(C(=O)Nc2ccc(OC)cc2)c1,4,x
COC(=O)C1=CN(c2ccc(OC)cc2)C=C(C(=O)OC)C1c1cc(OC)c(OC)cc1OC,5,x
SMILES,VHR inh abs,Mtb RmlCD inh
CN(C(=O)C1CCCN(c2ncnc3c2nc2n3CCCCC2)C1)c1cccc(Cl)c1 (stereo not drawn),52*,x
CCOC(=O)C1CCN(S(=O)(=O)c2ccc(-c3ccc(=O)[nH]n3)o2)CC1,51*,x
CSCc1ccc(C(=O)NC(C)c2ccc(-n3ccnc3)cc2)cc1 (stereo not drawn),16,x
O=C(Nc1ccc(F)c(Cl)c1)C1CC(=O)n2c(nc3ccccc32)N1 (stereo not drawn),53*,-10
COc1cc2c(cc1OC)CN(CC(=O)Nc1ccccc1C(=O)NCc1ccccc1)CC2,38,x
CCOP(=O)(OCC)/C(C#N)=C/c1cc(OC)ccc1OC,52*,x
O=C(N/N=C/c1cccc(F)c1)c1c(O)c2ccccc2[nH]c1=O,-2,9
COc1ccc(N(C)S(=O)(=O)c2cccc(C(=O)Nc3nc4ccccc4[nH]3)c2)cc1,15,-11
COc1cccc(C2=NOC(C(=O)N3CCc4ccccc4C3)C2)c1 (stereo not drawn),55*,-5
O=C(CSc1nnc(Cc2ccccc2)n1-c1ccc(Cl)cc1)N1CCOCC1,14,0
Cc1c(N/N=C(\C#N)C(=O)c2ccccc2)c(=O)n(-c2ccccc2)n1C,-5,x
c1ccc(-c2nc3ccccc3c3nc4ccccc4n23)cc1,51*,6
Cc1c(NC(=O)c2cc(-c3ccc(Cl)cc3)on2)c(=O)n(-c2ccccc2)n1C,36,x
COc1ccc(-c2cc(C(F)(F)F)n3nc(C(=O)N(C)Cc4ccccc4)cc3n2)cc1OC,-14,40*
CC(=O)Nc1ccc(S(=O)(=O)N2CCC(C(=O)NCCC(=O)Nc3ccccc3)CC2)cc1,-6,x
O=C(c1ccc(F)c(F)c1)N1CCC2(CC1)NCCc1[nH]cnc12,29,x
Cc1ccc(-n2nnnc2SCC(=O)NC(C(=O)O)(c2ccccc2)c2ccccc2)cc1C,-5,-4
Cc1ccc(-c2c(C)n([O-])c3c([n+]2=O)CCCCC3)cc1,0,-12
CCC(C)n1c(NC(=O)c2ccccc2)c(C#N)c2nc3ccccc3nc21 (stereo not drawn),58*,x
CS(=O)(=O)c1ccc(-n2nnc3ccccc32)c([N+](=O)[O-])c1,34,x
COc1cc(C(=O)COC(=O)Cc2cnc3sccn23)cc(OC)c1OC,6,-5
COc1cccc(/C=N/NC(=O)c2cc3c(OC)cccc3[nH]2)c1O,-4,69*
